Outcome and AC50 data for 40 compounds are collected here from PubChem BioAssay (EPA / NIEHS).

Calls of active or inactive are those of the source. Rule for the calls: active = hit-call score of the fitted dose curve at least 0.9, where 1 is the maximum; inactive = score below 0.9.

The assay is described as follows: APR_HepG2_CellLoss_1hr: Apredica 1-hour HepG2 Assay for Cell Loss (AID 2282668).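 Note: curves fitted both ways against DMSO so gain or loss of cells counts.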 The note with it: high-content imaging. How it is done: APR_HepG2_1hr is a cell-based, multiplexed-readout assay that uses HepG2, a human liver cell line, with measurements taken at 1 hour after chemical dosing in a 384-well plate.APR_HepG2_CellLoss_1hr is one of 10 assay component(s) measured or calculated from the APR_HepG2_1hr assay. It is designed to make measurements of cell number, a form of viability reporter, as detected with fluorescence intensity signals by HCS Fluorescent Imaging technology.Data from the assay component APR_HepG2_CellLoss_1hr was analyzed into 1 assay endpoint. This assay endpoint, APR_HepG2_CellLoss_1hr, was analyzed with bidirectional fitting relative to DMSO as the negative control and baseline of activity. Using a type of viability reporter, measures of all nuclear dna for gain or loss-of-signal activity can be used to understand the viability at the cellular-level. Furthermore, this assay endpoint can be referred to as a secondary readout, because this assay has produced multiple assay endpoints where this one serves a viability function. To generalize the intended target to other relatable targets, this assay endpoint is annotated to the cell cycle intended target family, where the subfamily is proliferation.
Cells were treated with dimethyl sulfoxide (DMSO) as a solvent control at a final concentration of 0.5% v/v or with compounds in DMSO with a resulting final DMSO concentration of 0.5% v/v. Compound treatment was done at concentrations of 0.39, 0.78, 1.56, 3.12, 6.24, 12.5, 25, 50, 100, and 200 uM in duplicate on each plate. Cells were treated with compounds for 1, 24, or 72 hr. Carbonyl […] m-chloro-phenylhydrazone (CCCP) and taxol were used as positive controls for mitochondrial function and cytoskeletal stability, respectively; DMSO served as the negative control for this experiment. Cells were fixed by the direct addition of 50 uL formaldehyde in Hank's Balanced Salt Solution (HBSS) to a final concentration of 3.7%. After incubation in the fixation medium for 30 min at room temperature (293-298 K), cells were rinsed twice with HBSS and treated with cell permeabilization buffer (16 uL of 0.5% Triton X-100) for 10 min at room temperature (293-298 K) before labeling. For mitochondrial membrane potential and mitochondrial measurements, pre-fixed cells were incubated with 50 uL of MitoTracker Red CMXRos (Invitrogen) at a concentration of 250 nM for 30 min before fixation. In the remaining cases, post-fixed cells were labeled by incubation with a multiplexed mixture of primary antibodies in HBSS for 60 min at room temperature (293-298 K) to detect immunoreactivity of c-Jun (1:500), phospho-histone H3 (1:100), phospho-histone H2A.x (1:200), p53 (1:400), alpha-tubulin (1:200) and Hoechst 33342 (2 ug/mL). Cells were labeled for multiplexed imaging on two separate plates: a) Hoechst 33342, MitoTracker Red, phospho-histone H3, and alpha-tubulin, and b) Hoechst 33342, phospho-histone H2A.x, and c-Jun. A final rinse with HBSS (50 uL) was performed before analysis. The primary and secondary antibodies for the proteins were phospho-histone H3 (rabbit anti-phospho-histone H3 and FITC-donkey anti-rabbit IgG), phospho-histone H2A.x (mouse anti-phospho-histone H2A.x and FITC-donkey anti-mouse IgG), c-Jun (rabbit anti-phospho-c-Jun and Cy3-donkey anti-rabbit IgG), p53 (sheep anti-p53 and Cy5-donkey anti-sheep IgG), alpha-tubulin (mouse anti-alpha-tubulin and Cy5-donkey anti-mouse IgG). These antibodies are available as the CellCiphr HepG2 assay kit (Millipore).Digital images of each well were captured using a Cellomics ArrayScan VTI (Thermo Scientific Cellomics) (0.8 NA objective, 0.63x optical coupler, and XF-93 filter set) at 20x magnification. The images were acquired using the autofocus feature of the ArrayScan instrument, which entails the following steps. First, the camera focuses on channel 1 (Hoechst 33342), where nuclei are identified. Second, a Z offset of 1 um is used for capturing mitochondria (MitoTracker Red). […]
Consider `c1ccc(Nc2ccccc2)cc1`, for which the call was inactive.

Regarding `CCN(CC)C(=O)c1cccc(C)c1`, the result was inactive.

Regarding `CC(C)(c1ccc(O)cc1)c1ccc(O)cc1`, the call was inactive.

As for `S=C([S-])NCCNC(=S)[S-].[Mn+2]`, the outcome was inactive. Same read-out and setting: the value for `CCC(O)=C1C(=O)CC(C(=O)O)CC1=O` (stereo not given) was “inactive”. Same read-out and setting: the result for `CC1(C)C(C=C(Cl)Cl)C1C(=O)OCc1cccc(Oc2ccccc2)c1` (stereo not given) reads “inactive”; that for `Oc1ccc(C(c2ccc(O)cc2)C(Cl)(Cl)Cl)cc1`, “inactive”; that for `CCCN(CCC)c1c([N+](=O)[O-])cc(C(F)(F)F)c(N)c1[N+](=O)[O-]`, “inactive”. The same measure, in the same setting: the value for `C#CCOC(=O)[C@@H](C)Oc1ccc(Oc2ncc(Cl)cc2F)cc1` was “inactive”; that for `COC(=O)c1c(Cl)nn(C)c1S(=O)(=O)NC(=O)Nc1nc(OC)cc(OC)n1` was “inactive”. Turning to `CCN(Cc1c(F)cccc1Cl)c1c([N+](=O)[O-])cc(C(F)(F)F)cc1[N+](=O)[O-]`, the compound was classed as inactive. Turning to `CCCCCOC(=O)COc1cc(N2C(=O)C3=C(CCCC3)C2=O)c(F)cc1Cl`, the compound was called inactive. Same read-out and setting: the result for `COC(=O)c1cccc(C)c1S(=O)(=O)NC(=O)Nc1nc(OCC(F)(F)F)nc(N(C)C)n1` reads “inactive”; that for `CCCCC(CC)COC(=O)c1ccccc1C(=O)O` (stereo not given), “inactive”; that for `COCCO`, “inactive”.

For the compound `CCSC(=O)N(CC(C)C)CC(C)C`, the outcome was inactive. Same read-out and setting: the value for `CCCCOCCOCCOCc1cc2c(cc1CCC)OCO2` was “inactive”; that for `CCOC(=O)C(C)Oc1ccc(Oc2nc3ccc(Cl)cc3o2)cc1` (stereo not given) was “inactive”; that for `OB(O)O` was “inactive”.

As to `COc1c(Cl)ccc(Cl)c1C(=O)O`, the result was inactive. For `COC(=O)CSc1cc(N=c2sc(=O)n3n2CCCC3)c(F)cc1Cl`, the result was inactive. Take `CCCCC(CC)CN1C(=O)C2C3C=CC(C3)C2C1=O` (stereo not given): the outcome was inactive. On the same count and under the same terms, the value for `CCOC(=O)NCCOc1ccc(Oc2ccccc2)cc1` was “inactive”; that for `CCCOC(=O)c1ccc(C(=O)OCCC)nc1` was “inactive”; that for `COC(=O)c1ccccc1C(=O)O` was “inactive”. For the compound `CCOC(=O)COc1cc(-n2ncc(C(F)(F)F)c(C)c2=O)c(F)cc1Cl`, the compound was called inactive. Still for that read-out and setting: the value for `COC(=O)c1ccccc1S(=O)(=O)NC(=O)Nc1nc(OC(F)F)cc(OC(F)F)n1` was “inactive”; that for `CCNc1nc(N)nc(Cl)n1` was “inactive”; that for `S=C(S)NCCNC(=S)S.[Mn+2].[S-]C([S-])=NCCN=C([S-])[S-].[Zn+2]` was “inactive”. On the same count and under the same terms, the value for `CSC(=O)c1cccc2nnsc12` was “inactive”.

As to `c1ccc2[nH]c(-c3cscn3)nc2c1`, the compound was classed as inactive. As to `CCCN(CCC)C(=O)SCC`, the compound was called inactive. The same measure, in the same setting: the value for `CCOC(=O)C(C)Oc1ccc(Oc2cnc3cc(Cl)ccc3n2)cc1` (stereo not given) was “inactive”.

Turning to `CC(C)(C)[C@@H](O)[C@@H](Cc1ccc(Cl)cc1)n1cncn1`, the result was inactive. In the case of `CCCCCCC(C)OC(=O)COc1nc(F)c(Cl)c(N)c1Cl` (stereo not given), the AC50 was 113 µM (active). As to `CCC(C)OC(=O)N1CCCCC1CCO` (stereo not given), the outcome was inactive. Still for that read-out and setting: the result for `CCOC(=O)[C@H](C)Oc1ccc(Oc2nc3ccc(Cl)cc3o2)cc1` reads “inactive”; that for `CCCCOC(=O)C(C)Oc1ccc(Oc2ccc(C(F)(F)F)cn2)cc1` (stereo not given), “inactive”. On the same count and under the same terms, the value for `COC(=O)c1ccc(I)cc1S(=O)(=O)NC(=O)Nc1nc(C)nc(OC)n1` was “inactive”.

For the compound `CCCCOC(=O)[C@@H](C)Oc1ccc(Oc2ccc(C(F)(F)F)cn2)cc1`, the compound was classed as inactive.
